A selection: hits, their analogues and other compounds. The true share with any hit is near 3%.
p53null 32C kill: selectivity test: cytotoxicity in p53 null cells, permissive temperature; H1299-neo p53 null cells, ATP luminescence, 24 h, 32C; Potency, µM (highest dose often 46.1 µM), for the others: at the top dose activity change, negative = cytotoxicity, actives largely listed as cytotoxic; actives 0.62% (n = 55,000); AID 903;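 note: potency is the fitted concentration of half-maximal effect; 0% = DMSO only and -100% = full killing by 100 µM tamoxifen; nearly all actives have a fitted effect of over 55% in size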
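H1299-neo, 600 cells/well; overnight 37C; cpd up to 46 uM, 24 h at 32C; ATPlite luminescence after 20 min RT; normalized to DMSO (0%) and tamoxifen 100 uM (100% kill); Hill-fit AC50.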
PMP22 txn: PMP22 gene transcription modulation; Potency, µM (series often up to 57.5 µM), for inactives: at the highest dose activity change, negative = inhibition, actives largely listed as inhibitors; S16 Pmp22-F2sN Schwann cells, FLuc/NLuc coincidence luminescence, 24 h; actives 2% (n = 43,000); active = clear falling dose curves in both reporters; inconclusive = both reporters move, but less clearly or upward; inactive = either reporter flat; the % is the NLuc reporter signal; note: potency is the fitted concentration of half-maximal effect; % is set by controls: 0 for no effect and ±100 for the full control effect
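qHTS, 1536-well. Cells seeded, compounds added by pin tool, 24 h 37C. Nano-Glo reagent 1 (lysis/FLuc), 10 min RT, read; Stop&Glo, 10 min RT, read NLuc.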
S16 F2sN tox: toxic to S16 Pmp22-F2sN Schwann cells; AID 1508642; actives 0.48% (n = 43,000); S16 Pmp22-F2sN Schwann cells viability, CellTiter-Glo, 24 h; Potency, µM (top dose mostly 57.5 µM), for the others: top-dose activity change, negative = cytotoxicity, hits mostly cytotoxic; note: potency is the fitted concentration of half-maximal effect; % is set by controls: 0 for no effect and ±100 for the full control effect; nearly all actives have a fitted effect of over 65% in size
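S16 Pmp22-F2sN Schwann cells (500-1,000/well) in phenol-red-free DMEM with 10% FBS received 23 nL compound by pin tool for 24 h at 37 °C. Viability was then read as CellTiter-Glo luminescence after 15 min at room temperature.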
mTORC1 inh: mTORC1 pathway inhibition measured by phospho-rpS6; Tsc2-/- p53-/- MEF, phospho-rpS6 immunofluorescence/PI, 24 h; AID 493208; actives 0.78% (n = 44,000); Potency, µM (titrated, usually from 38.3 µM), without a hit: top-dose activity change, negative = inhibition, actives largely listed as inhibitors;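 note: potency is the fitted concentration of half-maximal effect; plate controls were DMSO for no effect and rapamycin for full effect; nearly all actives have a fitted effect of over 50% in size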
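Read-out: phospho-S6 Alexa-488 intensity over PI intensity per well, scored as % active cells using thresholds from rapamycin (7.5 nM) and DMSO controls. Tsc2-/-, p53-/- MEFs exposed to compound for 24 h; PI cell count recorded as viability.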
p53null 39C kill: p53 null cell cytotoxicity, nonpermissive temperature; H1299 p53-null (neo) cells, 39C, ATPlite viability, 24 h; Potency, µM (titrated, usually from 46.1 µM), inactives show at the highest dose activity, negative = cell killing, hits mostly cytotoxic; actives 0.97% (n = 55,000); AID 904;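 note: potency is the fitted concentration of half-maximal effect; 0% = DMSO only and -100% = full killing by 100 µM tamoxifen; nearly all actives have a fitted effect of over 50% in size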
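Luminescent ATP signal reported cell survival after H1299 lines (neo, p53 null; or p53 A138V) received up to 46 uM compound and 24 hr incubation at 39C.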
SKOV3 invasion: blocks SKOV3ip1 adhesion and invasion in omental model | SKOV3ip1-GFP adhesion/invasion on 3D omental model, fluorescence | actives 0.1% (n = 46,000) | Potency, µM (series often up to 45.8 µM), without a hit: top-dose activity change, negative = inhibition, hits mostly inhibitors;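 note: potency is the fitted concentration of half-maximal effect; plate controls were DMSO wells for no effect and tomatine positive control wells for full effect; nearly all actives have a fitted effect of over 65% in size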
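qHTS, 4-pt dose (0.36-46 umol/L); SKOV3ip1-GFP, 1,200 cells/well, no FBS; primary omental fibroblast/mesothelial co-culture 48 h pre-grown; 2 h RT + 16 h 37 C; PBS wash, 4% PFA; GFP count 488/509 nm.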
NLuc sat counter: NanoLuc enzyme inhibition artifact for PMP22 screen; Secreted NLuc enzyme (filtered S16 cell medium), Nano-Glo luminescence; shares compounds with PMP22 txn; actives 4% (n = 690); Potency, µM (top dose mostly 57.5 µM), without a hit: at the highest dose activity change, negative = inhibition, hits mostly inhibitors; note: potency is the fitted concentration of half-maximal effect; % is set by controls: 0 for no effect and ±100 for the full control effect
NLuc Km ctr: NanoLuc inhibition at Km substrate, PMP22 artifact check. shares compounds with PMP22 txn. secreted NLuc enzyme, coelenterazine luminescence, Km conditions. Potency, µM (titrated, usually from 57.5 µM), for the others: at the top dose activity change, negative = inhibition, usual class: inhibitors. actives 5% (n = 690); note: potency is the fitted concentration of half-maximal effect; % is set by controls: 0 for no effect and ±100 for the full control effect
FLuc counter: inhibits firefly luciferase, PMP22 counter-screen. 690 tested, under 10 active. Potency, µM (doses to about 57.5 µM), for inactives: top-dose activity, negative = inhibition, usual class: inhibitors. shares compounds with PMP22 txn. AID 1508640. purified P. pyralis FLuc, luminescence, 10 min; note: % of control where 0% means no effect
Target sequence (P08659 whole entry, looked up): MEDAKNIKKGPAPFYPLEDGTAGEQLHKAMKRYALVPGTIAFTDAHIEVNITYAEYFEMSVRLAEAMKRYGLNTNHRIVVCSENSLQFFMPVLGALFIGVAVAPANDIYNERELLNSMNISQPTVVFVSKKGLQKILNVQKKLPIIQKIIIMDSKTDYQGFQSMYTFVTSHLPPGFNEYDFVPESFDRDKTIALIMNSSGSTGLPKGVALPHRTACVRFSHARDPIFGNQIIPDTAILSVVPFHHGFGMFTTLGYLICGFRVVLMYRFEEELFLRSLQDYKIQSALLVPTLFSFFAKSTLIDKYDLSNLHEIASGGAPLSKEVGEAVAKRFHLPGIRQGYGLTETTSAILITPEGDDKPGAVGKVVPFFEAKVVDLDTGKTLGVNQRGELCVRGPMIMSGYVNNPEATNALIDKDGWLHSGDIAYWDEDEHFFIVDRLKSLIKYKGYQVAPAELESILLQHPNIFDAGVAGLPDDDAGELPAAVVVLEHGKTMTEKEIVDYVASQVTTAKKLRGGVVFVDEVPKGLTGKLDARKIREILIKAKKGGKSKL
S16 viab conf: confirmation of cytotoxicity in S16 Pmp22-F2sN Schwann cells (luciferase reporters placed in the Pmp22 gene); shares compounds with PMP22 txn; S16 Schwann cells viability, CellTiter-Glo ATP luminescence, 24 h; Potency, µM (series often up to 57.5 µM), for the others: at the highest dose activity change, negative = viability loss, actives largely listed as cytotoxic; actives 7% (n = 690); AID 1508641; note: potency is the fitted concentration of half-maximal effect; % is set by controls: 0 for no effect and ±100 for the full control effect
PMP22 txn conf: confirmation of modulators of PMP22 gene transcription in S16 cells; shares compounds with PMP22 txn; S16 Schwann cells Pmp22-F2sN, dual luciferase, 24 h; Potency, µM (doses to about 57.5 µM), without a hit: at the top dose activity change, negative = inhibition, actives largely listed as inhibitors; actives 22% (n = 690); active = clear falling dose curves in both reporters; inconclusive = both reporters move, but less clearly or upward; inactive = either reporter flat; the % is the FLuc reporter signal; note: potency is the fitted concentration of half-maximal effect
PMP22 HiBiT cnf: rat PMP22 protein level modulation, confirmatory; Potency, µM (titrated, usually from 27.9 µM), for the others: at the highest dose activity change, negative = inhibition, most hits filed as inhibitors; S16 Schwann cells Pmp22-HiBiT, luminescence, 48 h; 95 tested, under 10 active; shares compounds with PMP22 txn; AID 1508647
Target sequence (P25094 whole entry, looked up): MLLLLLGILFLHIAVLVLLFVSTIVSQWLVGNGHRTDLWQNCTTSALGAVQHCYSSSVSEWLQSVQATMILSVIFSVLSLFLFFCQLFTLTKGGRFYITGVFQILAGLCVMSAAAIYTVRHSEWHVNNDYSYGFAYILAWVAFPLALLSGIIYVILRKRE
Active calls of the source: *; i = inactive; ? = inconclusive; nt = no result given. Unless noted, calls come from the whole dose curve; as a rule, active = well fitted curve in the direction sought with a large enough effect; inconclusive = small, poorly fitted or top-dose-only effect, or another doubt; inactive = no such curve, though single readings can be large; an effect the other way counts as inactive or inconclusive.

SMILES | p53null 32C kill | PMP22 txn | S16 F2sN tox | mTORC1 inh | p53null 39C kill | SKOV3 invasion | others
COC(=O)C[C@]1(C(=O)OC)CN(C#N)N(c2ccc(Cl)cc2)C12c1ccccc1-c1ccccc12 | ? | nt | nt | nt | -1% | nt
Cc1oc(-c2ccc(Cl)cc2)nc1CN1CCC(C(=O)NCCCN2CCN(c3cccc(Cl)c3)CC2)CC1 | -5% | 13µM* | ? | ? | 25µM* | -4% | NLuc sat counter=?;NLuc Km ctr=?;FLuc counter=-9%;S16 viab conf=17µM*;PMP22 txn conf=10µM*
Cc1ccc(CNC(=O)c2ccc(Nc3nc4ccccc4n4nnnc34)cc2)cc1 | 3% | 8µM* | ? | ? | -7% | 1% | NLuc sat counter=-5%;NLuc Km ctr=-1%;FLuc counter=-15%;S16 viab conf=?;PMP22 txn conf=9.9µM*;PMP22 HiBiT cnf=?
CN1CCN(c2oc(-c3ccc(COc4ccccc4)o3)nc2C#N)CC1 | -12% | 35% | 0% | -14% | -17% | -21%
CCCC[N+]1(C)[C@H]2CC(OC(=O)[C@H](CO)c3ccccc3)C[C@H]1[C@H]1O[C@H]12 (stereo not given in full) | nt | nt | nt | nt | nt | -20%
CCc1c(C(=O)C(N)=O)c2c(OCC(=O)O)cccc2n1Cc1ccccc1 | nt | nt | nt | nt | nt | 9%
Cc1ccc(NC(=O)CSc2nc(-c3ccco3)cc(C(F)(F)F)n2)c(C)c1 | 23% | ? | ? | 0.83µM* | ? | ?
COC(=O)[C@@H]1[C@@H](C(=O)OC)C2(c3ccccc3-c3ccccc32)N(c2ccc(Cl)cc2)N1C#N | 22µM* | nt | nt | nt | ? | nt
C=C[C@@H]1CN2CCC1C[C@H]2[C@H](O)c1ccnc2ccccc12 (stereo not given in full) | nt | nt | nt | nt | nt | 8%
CC(=O)c1cccc(NC(=O)c2cccn(Cc3cccc(C)c3)c2=O)c1 | 7% | ? | -5% | -1% | 2% | i
C[C@H]([C@H](O)CCC(C)(C)O)[C@H]1CC[C@@]2(O)C3=CC(=O)[C@@H]4C[C@@H](O)[C@@H](O)C[C@]4(C)[C@@H]3CC[C@]12C | nt | nt | nt | nt | nt | -9%
CCOc1ccc(NC(=O)CSc2oc(-c3ccccc3)nc2S(=O)(=O)c2ccc(Cl)cc2)cc1 | ? | 10µM* | 6% | ? | 10µM* | -1% | NLuc sat counter=?;NLuc Km ctr=?;FLuc counter=3%;S16 viab conf=?;PMP22 txn conf=19µM*
COc1cccc2c1[C@]13CCN(CC4CC4)[C@H](C2)[C@]1(OC)CCC(=O)C3 | nt | nt | nt | nt | nt | 0%
COc1ccccc1NC(=O)Cn1c(=O)n(-c2cccc(Cl)c2)c(=O)c2sc3ccccc3c21 | -4% | 10µM* | 1% | 1% | ? | i | NLuc sat counter=-4%;NLuc Km ctr=5%;FLuc counter=1%;S16 viab conf=?;PMP22 txn conf=6.5µM*;PMP22 HiBiT cnf=6.5µM*
CCOC(=O)Nc1ccc(NCc2ccc(F)cc2)cc1N | nt | nt | nt | nt | nt | -7%
CCCOc1ccc(C2SCC(=O)Nc3c2c(C)nn3-c2cccc(C)c2)cc1OC (stereo not given) | -3% | ? | -19% | 0% | 25µM* | i
COc1ccc(NC(=O)Cn2c(=O)c3cccn3c3ccccc32)cc1Cl | 16% | ? | 12% | -1% | 90% | -6%
O=C(Nc1ccc(Cl)c(C(F)(F)F)c1)c1ccc2c(c1)CCN2S(=O)(=O)c1ccccc1 | 16% | ? | 22µM* | 8.3µM* | -2% | i
CCn1nc(-c2ccccc2)nc2c(=O)n(C)c(=O)nc1-2 | 3.5µM* | nt | nt | nt | 18% | nt
C#C[C@]1(O)C=C[C@@H]2[C@@H]3CCC4=CC(=O)CC[C@@H]4[C@H]3CC[C@@]21CC | nt | nt | nt | nt | nt | -4%
CCOc1ccc(S(=O)(=O)NCCc2sc3nc(-c4ccc(C)cc4)nn3c2C)cc1 | 46% | ? | 20µM* | -1% | 21% | 8%
Cc1ccccc1Cn1cccc(C(=O)Nc2nc3ccccc3s2)c1=O | 10µM* | -13% | 0% | 0% | 14% | i
Cc1nc2c(=O)n(C)c(=O)nc-2n(C)n1 | 1.3µM* | nt | nt | nt | 3.2µM* | nt
CCCCOc1ccc(CN2C(=O)C(=O)c3cc(C)ccc32)cc1OC | 28% | 8.8µM* | ? | ? | 20µM* | 16% | NLuc sat counter=-16%;NLuc Km ctr=-1%;FLuc counter=-2%;S16 viab conf=-7%;PMP22 txn conf=?
CC(C)(C)c1ccc(C(=O)Nc2ccc3nc(SCC(=O)N4CCCC4)sc3c2)cc1 | 20µM* | ? | ? | -26% | ? | i
O=C(c1ccccc1)c1ccc2nc(N3CCN(c4ccc(F)cc4)CC3)c3nncn3c2c1 | 5% | ? | 16% | 4.1µM* | -20% | 7%
O=c1[nH]c2ccc(Cl)cc2c(N[C@@H]2CN3CCC2CC3)c1-c1nc2ccccc2[nH]1 | nt | nt | nt | nt | nt | 39%
CCOc1ccc(/C=C/c2nc(C#N)c(NCc3ccccc3)o2)cc1 | -15% | ? | -19% | ? | ? | i | NLuc sat counter=-2%;NLuc Km ctr=-1%;FLuc counter=-3%;S16 viab conf=11%;PMP22 txn conf=-18%

Compound activity from PubChem.
